{"source": "the supplement of paper PMC13380429"}
{"tested_on": "Vero E6 infected with SARS-CoV-2", "assay": "inhibition of SARS-CoV-2 cytopathic effect; higher = more antiviral protection, active = above 15", "conditions": "10000 nM; 48 h"}
{"compound": "CC(C)=CCC[C@](C)(O[C@@H]1O[C@H](CO)[C@@H](O)[C@H](O)[C@H]1O)[C@H]1CC[C@]2(C)[C@@H]1[C@H](O)C[C@@H]1[C@@]3(C)CC[C@H](O)C(C)(C)[C@@H]3CC[C@]12C", "note": "[ginsenoside-C-K]", "inhibition of SARS-CoV-2 cytopathic effect": "2.52% (inactive)"}
{"compound": "C=C(C)CN1CC[C@]23c4c5ccc(O)c4O[C@H]2c2[nH]c4ccccc4c2C[C@@]3(O)C1C5", "inhibition of SARS-CoV-2 cytopathic effect": "1.05% (inactive)"}
{"compound": "C[C@]1(COc2ccc(N3CCC(Oc4ccc(OC(F)(F)F)cc4)CC3)cc2)Cn2cc([N+](=O)[O-])nc2O1", "note": "[delamanid]", "inhibition of SARS-CoV-2 cytopathic effect": "1.84% (inactive)"}
{"compound": "Nc1ncnc2c1c(-c1ccc(Oc3ccccc3)cc1)nn2C1CCCC1", "inhibition of SARS-CoV-2 cytopathic effect": "-13.6% (inactive)"}
{"compound": "C1=C2CCCN[C@H]2[C@@H]2C[C@H]1[C@H]1CCCCN1C2", "note": "[aloperine]", "inhibition of SARS-CoV-2 cytopathic effect": "-1.11% (inactive)"}
{"compound": "COc1cc(NC(=O)c2ccc(-c3ccc(Cl)cc3)o2)cc(OC)c1", "inhibition of SARS-CoV-2 cytopathic effect": "0.71% (inactive)"}
{"compound": "C=C[C@H]1CN2CC[C@H]1C[C@@H]2[C@@H](O)c1ccnc2ccc(OC)cc12", "note": "[quinidine]", "inhibition of SARS-CoV-2 cytopathic effect": "-4.21% (inactive)"}
{"compound": "CC(=O)N[C@H](Cc1ccc2ccccc2c1)C(=O)N[C@H](Cc1ccc(Cl)cc1)C(=O)N[C@H](Cc1cccnc1)C(=O)N[C@@H](CO)C(=O)N[C@@H](Cc1ccc(O)cc1)C(=O)N[C@H](CCCNC(N)=O)C(=O)N[C@@H](CC(C)C)C(=O)N[C@@H](CCCNC(=N)N)C(=O)N1CCC[C@H]1C(=O)N[C@H](C)C(N)=O", "note": "[cetrorelix]", "inhibition of SARS-CoV-2 cytopathic effect": "8.43% (inactive)"}
{"compound": "CC(=O)Nc1cccc(-n2c(=O)n(C3CC3)c(=O)c3c(Nc4ccc(I)cc4F)n(C)c(=O)c(C)c32)c1", "note": "[trametinib]", "inhibition of SARS-CoV-2 cytopathic effect": "-17.4% (inactive)"}
